“And” between values parts separate entries of the source, which are not always exact repeats. Equal entries are not always repeated.
Experiment: qHTS profiling for inhibitors of Plasmodium falciparum (DD2) proliferation (AID 743323)
Details: lower = more inhibition; at 28.7 µM (top of the series) unless noted
Excerpt: Plasmodium falciparum is a virulent malarial parasite that kills 1-2 million people worldwide each year. Transmitted by mosquitoes, the sporozoite form of the parasite enters the blood stream to infect hepatocytes, where they become merozoites that infect red blood cells (erythrocytes). Within erythrocytes, merozoites begin a […] cycle of growth and division, after which the parasite is released to infect new red blood cells. Gametocytes, which form within erythrocytes as well, circulate in the bloodstream and are ingested by the mosquito, thereby completing the life cycle. To profile malarial isolates for differential chemical responses and to identify inhibitors of malarial growth, an assay that measures P. falciparum growth and replication within erythrocytes was employed. This assay uses a DNA binding fluorescent dye (SYBR Green) to detect parasite DNA following cell lysis. Because mature erythrocytes lack DNA, only Plasmodium-derived DNA is detected.
The SYBR Green viability assay was adapted from a method described previously (Plouffe et al., 2008). For screening 3 ul culture medium was dispensed into 1536 well black clear bottom plates (Aurora Biotechnologies) using a Multidrop Combi (Thermo Fisher Scientific Inc.), 23 nL compounds in DMSO were added by a pin tool (Kalypsys), and 5 ul of erythrocytes infected with P. falciparum (0.3% parasitemia, 2.5% hematocrit final concentration) were added. The plates were incubated at 37 C in a humidified incubator in 5% CO2 for 72 h, and 2 ul lysis buffer (20 mM Tris HCl, 10 mM EDTA, 0.16% saponin, […]% triton X, 10X SYBR Green I supplied as 10,000X […] by Invitrogen) was added to each well. The plates were mixed for 25 sec with gentle shaking and incubated overnight at room temperature in the dark. The following morning, fluorescence intensity at 485(14) nm excitation and 535(25) nm emission wavelengths was measured on an EnVision (Perkin Elmer) plate reader. Plate reads were normalized relative to the control inhibitor (0.29 uM artemisinin) and vehicle (DMSO) wells present on each plate and then corrected by an algorithm using vehicle-only control plates at the beginning and end of the compound plate stack.
In the case of Cc1cccc(C)c1OCC(=O)N[C@@H](Cc1ccccc1)[C@@H](O)C[C@H](Cc1ccccc1)NC(=O)[C@H](C(C)C)N1CCCNC1=O, the activity, percent of control is reported as 0.873%.
Work on Cc1cccc(C#Cc2ccccc2)n1 yielded an activity, percent of control of 85.7%.
In the case of C[C@@H](N)C1CCC(C(=O)Nc2ccncc2)CC1 (stereo partly drawn), the activity, percent of control is reported as 103%.
Work on S=c1nc[nH]c2nc[nH]c12 yielded an activity, percent of control of 88.8% [at 57.5 µM].
Compound CCOC(=O)C(C)Oc1cccc2c(=O)n(CC(=O)Nc3ccc4c(c3)OCCO4)ccc12 (stereo not drawn) has an activity, percent of control of 97.4%.
Compound Cc1cccc(-c2[nH]ncc2-c2ccc3ncccc3n2)n1 has an activity, percent of control of 107% [at 57.5 µM].
With CC(C)c1ccc2c(c1)c(SC(C)(C)C)c(CC(C)(C)C(=O)O)n2Cc1ccc(Cl)cc1 the activity, percent of control was 27.3%.
In the case of Cc1nc(Nc2ncc(C(=O)Nc3c(C)cccc3Cl)s2)cc(N2CCN(CCO)CC2)n1, the activity, percent of control is reported as 71.4%.
Work on CC(C)C[C@H](NC(=O)[C@H](Cc1ccccc1)NC(=O)c1cnccn1)B(O)O yielded an activity, percent of control of -0.17%.
With CN(C)c1ccc2nc3ccc(=[N+](C)C)cc-3sc2c1 the activity, percent of control was 3.2% [at 57.5 µM].
With Nc1cccc2c1CN(C1CCC(=O)NC1=O)C2=O (stereo not drawn) the activity, percent of control was 89.3% [at 57.5 µM] and 104% [at 57.5 µM].
Work on Nc1nc(Cl)nc2c1ncn2[C@H]1C[C@H](O)[C@@H](CO)O1 yielded an activity, percent of control of 93.6% [at 57.5 µM].
CCCCN(CCCC)CCC(O)c1cc2c(Cl)cc(Cl)cc2c2cc(C(F)(F)F)ccc12 (stereo not drawn) showed an activity, percent of control of 0.468% [at 9.63 µM].
Cc1ccc(NC(=O)c2ccc(CN3CCN(C)CC3)cc2)cc1Nc1nccc(-c2cccnc2)n1 showed an activity, percent of control of 7.63%.
O=c1cc(N2CCOCC2)oc2c(-c3ccccc3)cccc12 gave an activity, percent of control of 96.7%.
Compound CCc1nc(N)nc(N)c1-c1ccc(Cl)cc1 has an activity, percent of control of 90.3%.
In the case of CCN(CCO)CCCC(C)Nc1ccnc2cc(Cl)ccc12 (stereo not drawn), the activity, percent of control is reported as 105% and 9.47%.
With COc1cc2c(N3CCN(C(=O)Nc4ccc(OC(C)C)cc4)CC3)ncnc2cc1OCCCN1CCCCC1 the activity, percent of control was 3.98%.
In the case of Cc1cc(C2CCCCC2)n(O)c(=O)c1, the activity, percent of control is reported as 0.27%.
Compound CCN(CC)CCOc1ccc(Nc2ncc3cc(-c4c(Cl)cccc4Cl)c(=O)n(C)c3n2)cc1 has an activity, percent of control of 1.4%.
NC(=NCc1ccccc1)NC(=O)c1nc(Cl)c(N)nc1N showed an activity, percent of control of 10.1% [at 18.4 µM].
CCOC(=O)C1=C(O)C(=O)N(Cc2ccccc2)C1 showed an activity, percent of control of 82.3%.
Work on COc1cc(Nc2c(C#N)cnc3cc(OCCCN4CCN(C)CC4)c(OC)cc23)c(Cl)cc1Cl yielded an activity, percent of control of 4.4%.

Source: PubChem BioAssay (NCATS)
